High-throughput results: PubChem BioAssay, National Center for Advancing Translational Sciences (NCATS)
In the library only some 6% were active in any assay of this set; here they are far more common.
Tau ThT inhib: blocks human tau fibril formation measured by thioflavin T; recombinant tau K18 P301L, heparin-induced fibrillization, ThT fluorescence; 270,000 compounds, 2.1% hits; Potency, µM (doses to about 57.4 µM), without a hit: top-dose activity, negative = inhibition, actives largely listed as inhibitors; note: nearly all actives have a fitted effect of over 55% in size
Target sequence (P10636 561-689 P618L limits assumed): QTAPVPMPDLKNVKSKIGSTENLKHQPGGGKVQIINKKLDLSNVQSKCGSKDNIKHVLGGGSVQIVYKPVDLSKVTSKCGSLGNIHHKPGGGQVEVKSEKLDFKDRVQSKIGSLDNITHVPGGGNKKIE
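Using a mix of unlabeled (15 uM) and Alexa 594-labeled (0.24 uM) tau K18 P301L, heparin-triggered fibrillization over 6 hr at 37 C was scored by ThT fluorescence.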
Sfp PPTase inh: blocks B. subtilis Sfp PPTase activity; Q9F4F7; Biochemical Sfp PPTase activity, qHTS; Potency, µM, inactives show largest response in the series, negative = inhibition, actives largely listed as inhibitors; 310,000 compounds, 3.5% hits; AID 1490;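 note: the enzyme is Sfp with the accession as filed and its product quenches rhodamine fluorescence; 0% = enzyme reaction without inhibitor and -100% = no enzyme wells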
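Fluorescence-quenching assay: 15 nM Sfp-PPTase preincubated 15 min at room temperature with compound, then 5 uM rhodamine-CoA and 12.5 uM BHQ-2-labelled YbbR peptide added. Fluorescence (ex 525/em 598 nm) read at start and after 30 min; difference gives rate.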
VDR inh: vitamin D3 receptor (human) inhibition; Potency, µM, inactives show max response, negative = inhibition, actives largely listed as inhibitors; VDR-SRC2-3 peptide fluorescence polarization, 2 h; P11473; AID 504847; 400,000 compounds, 0.93% hits
Target sequence (P11473 whole entry, looked up): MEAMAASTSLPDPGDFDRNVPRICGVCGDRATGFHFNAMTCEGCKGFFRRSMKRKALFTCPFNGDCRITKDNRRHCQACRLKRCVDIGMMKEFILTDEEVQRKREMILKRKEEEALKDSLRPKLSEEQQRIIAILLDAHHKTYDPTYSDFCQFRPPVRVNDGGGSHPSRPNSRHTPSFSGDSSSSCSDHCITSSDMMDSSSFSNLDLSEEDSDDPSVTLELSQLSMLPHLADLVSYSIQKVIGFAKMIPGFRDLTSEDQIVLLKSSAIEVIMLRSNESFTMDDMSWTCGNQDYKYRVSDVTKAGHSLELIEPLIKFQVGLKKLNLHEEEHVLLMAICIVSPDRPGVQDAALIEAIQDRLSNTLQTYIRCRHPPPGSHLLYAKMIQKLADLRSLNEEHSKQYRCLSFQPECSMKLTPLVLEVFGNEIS
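Measured by FP: displacement of SRC2-3 coactivator peptide from VDR by library compounds, following a two-hour ambient incubation.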
PLK1 PBD block: blocks phosphopeptide binding to human PLK1 polo-box domain. Plk1 PBD binding of FITC phosphopeptide, fluorescence polarization. Potency, µM, inactives show max response, negative = inhibition, usual class: inhibitors. 360,000 compounds, 2.8% hits. AID 720504. P53350; note: series mostly up to about 57 µM; nearly all actives have a fitted effect of over 65% in size
Tau fluor counter: counter-screen for tau fibril formation inhibitors; AID 1463; 280,000 compounds, 0.93% hits; tau K18 P301L Alexa594 fluorescence, heparin fibrillization; Potency, µM (doses to about 57.7 µM), for the others: top-dose activity change, negative = decrease; note: nearly all actives have a fitted effect of over 55% in size
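Human tau K18 P301L (15 uM unlabeled, 0.24 uM Alexa 594-labeled) in 100 mM sodium acetate pH 7 with 20 uM heparin, 6 hr at 37 C. ThT 30 uM added, 1 hr ambient; Alexa 594 FP and total fluorescence read at 555/632 nm.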
Tau fibril FP: blocks human tau fibril formation measured by polarization. K18 P301L tau heparin fibrillization, Alexa594 FP, 6 h. Potency, µM (doses to about 57.7 µM), for the others: at the highest dose activity, negative = inhibition, usual class: inhibitors. 280,000 compounds, 0.39% hits. AID 1468; note: nearly all actives have a fitted effect of over 55% in size
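Human K18 P301L fragment (15 uM unlabeled plus 0.24 uM Alexa 594-labeled) in 100 mM sodium acetate pH 7 with compound, aggregation induced by 20 uM heparin for 6 hr at 37 C. ThT (30 uM) added for 1 hr, then Alexa 594 FP read.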
The depositor's hits bear a star; ? = inconclusive; . = not tested or not shown; [ ] = remark or other dose. Calls come from the whole dose curve; as a rule, active = well fitted curve in the direction sought with a large enough effect; inconclusive = small, poorly fitted or top-dose-only effect, or another doubt; inactive = no such curve, though single readings can be large; an effect the other way counts as inactive or inconclusive. Unless noted, % is set by controls: 0 for no effect and ±100 for the full control effect; potency is the fitted concentration of half-maximal effect.

SMILES	Tau ThT inhib	Sfp PPTase inh	VDR inh	PLK1 PBD block	Tau fluor counter	Tau fibril FP
CCNC(=O)CCn1nc(-c2ccc(C)cc2)c2ccccc2c1=O	.	4%	-3%	30µM*	.	.
Cc1ccccc1-c1cc(N(C)Cc2ccco2)ncn1	.	-30%	45µM*	.	.	.
CCc1ccc(NCc2cc3cc4c(cc3n(CC(=O)Nc3ccc(C)cc3)c2=O)OCO4)cc1	7%	.	5%	.	?	12%
COc1ccccc1N1CCN(C(=O)c2ccc3c(c2)NC(=O)C(CSCc2ccccc2C)N3)CC1 (stereo not drawn)	.	50µM*	.	.	.	.
CCOC(=O)C(=O)c1c(C)cc2ccccn12	-13%	-13%	-1%	?	-8%	-3%
O=[N+]([O-])c1ccc(-c2csc(N3CCc4ccccc4C3)n2)cc1	5µM*	10%	-15%	-8%	?	11%
O=C(Nc1csc([N+](=O)[O-])c1)Nc1ccccc1Cl	.	2%	18%	-4%	25µM*[quencher]	0%
CCc1ccc(C(=O)COC(=O)CNC(=O)Cc2ccccc2)cc1	.	13%	12%	11%	.	.
CCc1ccc(S(=O)(=O)NCC2(N3CCOCC3)CCCCC2)cc1	.	.	5%	5%	.	.
CC1CN(S(=O)(=O)c2ccc(CN3C(=O)c4cccnc4C3=O)s2)c2ccccc2O1 (stereo not drawn)	.	-6%	-9%	-15%	.	.
CCc1ccc(-c2nc(CS(=O)CC(=O)NCCCN3CCC(C)CC3)c(C)o2)cc1 (stereo not drawn)	.	17%	-9%	27µM*	.	.
COc1ccc(Nc2ccc(OC)cc2)cc1	10µM*	2.8µM*	-17%	-12%	?	?
COC(=O)c1c(C(=O)OC)c2cccc3cc(-c4ccccc4)c4ccc1c4n32	3.5µM*	-6%	6%	?	?	-14%
O=C(NCc1ccccn1)c1ccc(/C=N/O)nc1	-10%	50µM*	-2%	-4%	-8%	-12%
CC1(C(=O)NS(=O)(=O)C2CC2)CCCN(C(=O)/C=C/c2ccccc2)C1 (stereo not drawn)	.	.	.	1%	.	.
COc1ccc(C)cc1NC(=O)Cc1c(C(=O)O)c(C)cn1C	1%	.	4%	.	-3%	5%
COc1ccc(CN(C)CCc2ccccn2)cc1OC	-12%	50µM*	-4%	-4%	-6%	4%
Cc1noc(C)c1C(=O)N1CCC2(CCCN(C(c3ccccc3)c3ccccc3)C2)CC1	.	-9%	?	.	.	.
O=C1C(c2ccccc2)SC(=Nc2ccccc2)N1S(=O)(=O)c1ccccc1 (stereo not drawn)	-12%	13µM*	89µM*	17µM*	-11%	-9%
[O-][n+]1cccc(CO)c1	.	1%	3%	.	.	.
CCOC(=O)c1sc(=S)n(-c2ccccc2OC)c1N	2%	-63%	-29%	21µM*	0%	-6%
CC(C)(C)n1nnnc1C(c1cccs1)N(Cc1ccccc1)Cc1ccco1 (stereo not drawn)	?	13%	-7%	-9%	-12%	-3%
O=C(O)C1CC(=O)N(c2ccc(F)cc2)C1 (stereo not drawn)	-4%	17%	?	27µM*	-5%	-5%
CCN1/C(=C/C=C/c2oc3ccc(-c4ccccc4)cc3[n+]2CC)Oc2ccc(-c3ccccc3)cc21	?	11µM*	23%	-110%	4µM*[fluorescent]	?
COc1ccc(CCNC(=O)CCN2C(=O)C3CC=CCC3C2=O)cc1OC (stereo not drawn)	-6%	13%	9%	24µM*	0%	-5%
SMILES	Tau ThT inhib	Sfp PPTase inh	VDR inh	PLK1 PBD block	Tau fluor counter	Tau fibril FP
CCOC(=O)c1cnc2ccc(C(=O)OC)cc2c1Nc1ccc(C(=O)O)cc1	-8%	21%	-1%	-17%	8%	8%
S=C(Nc1ccc(-c2nc3ccccc3[nH]2)cc1)Nc1cccnc1	.	-21%	?	?	.	.
Cn1cc(P(=O)(N2CCOCC2)N2CCOCC2)cc1P(=S)(N1CCOCC1)N1CCOCC1	-9%	20µM*	?	11µM*	-2%	-4%
O=C(O)c1ccc(/C=N/Nc2nc3ccccc3[nH]2)cc1	-16%	-9%	-2%	-20%	-14%	-5%
COc1ccc(/C=C/c2cc(O)cc(O[C@H]3OC(CO)C(O)C(O)C3O)c2)cc1 (stereo partly drawn)	4%	12%	3%	.	-2%	1%
CCOc1ccc(CCNC(=O)COC(=O)CSc2ccccc2C)cc1OCC	.	-5%	-11%	4%	.	.
CCc1nc(SCC(=O)c2cc(C)ccc2C)n[nH]1	-15%	56µM*	?	?	-12%	-5%
O=c1c2cn[nH]c2[nH]c(=S)n1-c1ccccc1	-15%	14µM*	0%	-13%	-10%	?
CCCCCCCCCCCCCCCC(=O)O[C@H](CC(=O)O)C[N+](C)(C)C	?	?	.	.	-11%	-1%
COc1cc([N+](=O)[O-])ccc1NC(=S)Nn1cnnc1	.	20µM*	?	9.5µM*	.	.
COc1cc(-c2nc(S(=O)(=O)c3ccc(C)cc3)c(N(C)C)o2)cc(OC)c1OC	?	56µM*	1%	0%	2%	5%
Cc1ccccc1OCCNc1cc(N2CC(C)NC(C)C2)ccc1[N+](=O)[O-] (stereo not drawn)	18µM*	-16%	-9%	-3%	?	?
Cc1cc(=O)[nH]c(SCC(=O)NCc2ccco2)n1	-10%	-7%	3%	?	-3%	-3%
C[C@H](CO)N1C[C@H](C)[C@@H](CN(C)S(C)(=O)=O)OCc2cnnn2CCCC1=O	.	.	.	-5%	.	.
CCOc1ccc(-c2nnc(-c3ccncc3)o2)cc1	-11%	9%	71µM*	27µM*	1%	4%
CCc1ccc2occ(CC(=O)Nc3nnc(C)s3)c2c1	4%	.	10%	.	-1%	-2%
O=C1CCCCCN1C(=O)c1ccc(C(=O)N2CCCCCC2=O)cc1	-11%	14%	-2%	30µM*	0%	-4%
CSCC[C@@H]1NC(=O)C/C=C\[C@@H](C)COC(=O)[C@H](C)COC1=O	-2%[11.5 µM]	4%	.	.	-3%[11.6 µM]	-8%[11.6 µM]
